Compound activity (PubChem BioAssay)
Sampled rows, rich in hits. Any-hit rate of the full collection: about 4.5%.
FBA Mtb inh: Mtb fructose-bisphosphate aldolase inhibition. purified M. tuberculosis FBA, fluorescence read-out. 360,000 compounds, 2.3% hits. P9WQA3. AID 588726. inhibition, % at 1 µM; in the data active = inhibition above about 27%;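 note: 0% = vehicle and 100% = reference inhibitor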
Target sequence (P9WQA3 whole entry, looked up): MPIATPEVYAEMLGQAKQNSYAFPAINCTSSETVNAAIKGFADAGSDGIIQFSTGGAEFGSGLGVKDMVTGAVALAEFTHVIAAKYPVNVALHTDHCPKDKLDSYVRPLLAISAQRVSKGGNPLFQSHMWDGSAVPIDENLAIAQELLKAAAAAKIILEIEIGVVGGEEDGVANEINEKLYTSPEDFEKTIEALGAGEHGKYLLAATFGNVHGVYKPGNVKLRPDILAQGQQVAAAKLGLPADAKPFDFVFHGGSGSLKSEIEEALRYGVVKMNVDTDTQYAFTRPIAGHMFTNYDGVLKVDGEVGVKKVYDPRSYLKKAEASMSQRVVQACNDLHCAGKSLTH
GDH-TPI inh: counter-screen for M. tuberculosis FBA inhibitors: GDH-TPI coupled enzymes | GDH-TPI coupled enzyme counterscreen, NADH absorbance | inhibition, % at 4.8 µM | 360,000 compounds, 1.2% hits; in the data active = inhibition above about 30%;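 note: 0% = DMSO wells and 100% = wells lacking the enzyme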
PrPC surface inh: reduces human prion protein on the cell surface | P04156 | inhibition, % at 13.8 µM | 370,000 compounds, 0.43% hits | cell surface PrPC, TR-FRET read-out; in the data active = inhibition above about 24%; note: 0% = median of the test wells and 100% = reference compound wells
BJeLR viability: kills HRASV12-expressing BJeLR cells | 300,000 compounds, 0.17% hits | BJeLR (HRASV12) viability, CellTiter-Glo ATP luminescence, 48 h | inhibition, % (no concentration beside the values); in the data active = inhibition above about 50%
PrP 5UTR inh: inhibition of PrP 5' UTR reporter expression | cell-based PrP 5' UTR mRNA reporter, plate reader | inhibition, % (no concentration beside the values) | AID 488862 | 340,000 compounds, 0.35% hits; in the data active = inhibition above about 52%; note: 0 = median of the neutral control wells
PfHsp40 rescue: rescue of PfHsp40-mediated yeast toxicity; S. cerevisiae expressing PfHsp40, growth rescue, ATP luminescence; growth rescue, % at 12.5 µM; 340,000 compounds, 0.68% hits; in the data active = growth rescue above about 28%, passing the limit was not always enough;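 note: yeast W303a lacking pdr1 and pdr3 grown in galactose medium; growth measured after three days at 30 °C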
Numbers without * were called inactive.

Screening Cc1c(CC(=O)N2CCN(C(=O)C3COc4ccccc4O3)CC2)c(=O)oc2c(C)c(O)ccc12 (centres undefined) returned FBA Mtb inh active, GDH-TPI inh 23, PrPC surface inh 7, BJeLR viability 6, PrP 5UTR inh -15 and PfHsp40 rescue 1.
`NC(=O)N\N=C/C=C/C=C/c1ccc(F)cc1` gave FBA Mtb inh -5, GDH-TPI inh 53*, PrPC surface inh 3, BJeLR viability 5, PrP 5UTR inh -2 and PfHsp40 rescue 7.
Oc1c(C(Nc2ccccn2)c2cccnc2)cc(Cl)c2cccnc12 (centres undefined) was read as FBA Mtb inh 0, GDH-TPI inh -2, PrPC surface inh 1, BJeLR viability 16, PrP 5UTR inh -23 and PfHsp40 rescue 318*.
For CC(C)(C)NC(=O)[C@H](c1cccnc1)N(C(=O)c1ccco1)c1ccc(C(C)(C)C)cc1 the results were PrPC surface inh -2.
CC(C)N(Cc1ccccc1)C(=S)NCc1ccccc1 was read as FBA Mtb inh 2, GDH-TPI inh -3, PrPC surface inh -1, BJeLR viability 1, PrP 5UTR inh -17 and PfHsp40 rescue 2.
Screening CCOCCCNC(=O)C1(O)c2cc(Br)ccc2NC(=O)N1c1ccc(CC)cc1 (centres undefined) returned FBA Mtb inh 0, GDH-TPI inh 9, PrPC surface inh -1, BJeLR viability 1, PrP 5UTR inh -10 and PfHsp40 rescue -1.
Screening CN(C)NC(=O)c1cccc(Cl)c1 returned FBA Mtb inh 2, GDH-TPI inh 10, PrPC surface inh 5 and BJeLR viability -2.
`CCCCOc1ccccc1C(=O)NNC(=S)NC(=O)c1ccccc1[N+](=O)[O-]` gave FBA Mtb inh -5, GDH-TPI inh 31*, PrPC surface inh 11, BJeLR viability 6, PrP 5UTR inh 1 and PfHsp40 rescue 2.
CCOc1ccccc1N=c1oc2cc(O)ccc2cc1C(=O)NCC1CCCO1 (centres undefined) was read as FBA Mtb inh 166*, GDH-TPI inh 10, PrPC surface inh -7, BJeLR viability 4, PrP 5UTR inh -8 and PfHsp40 rescue 0.
CCCCCCSc1ccc(-c2nc3cnccn3c2NC2CCCCC2)cc1 was read as PrPC surface inh -3.
For COc1cc(C(=O)N/C(=C\c2cn(C)c3ccccc23)C(=O)NCCN2CCOCC2)cc(OC)c1OC the results were FBA Mtb inh -2, GDH-TPI inh 41*, PrPC surface inh -8, BJeLR viability 5, PrP 5UTR inh -32 and PfHsp40 rescue 0.
For O=C(Cc1ccccc1)NC1CCCCN(Cc2ccc(Cl)cc2)C1=O (centres undefined) the results were PrPC surface inh 17.
Screening N=c1c(C(=O)NCCc2ccccc2)cc2c(=O)n3ccccc3nc2n1CCCN1CCOCC1 returned FBA Mtb inh 145*, GDH-TPI inh 11, PrPC surface inh -29, BJeLR viability 6, PrP 5UTR inh 6 and PfHsp40 rescue 1.
O=Cc1cc(N=Nc2ccccc2Cl)ccc1O was read as FBA Mtb inh -15, GDH-TPI inh 15, PrPC surface inh -4, BJeLR viability 4, PrP 5UTR inh -30 and PfHsp40 rescue 211*.
Screening COC(=O)c1cc(-c2cc(F)cc(OC)c2)c(=O)n2c1CCC2 returned PrPC surface inh 10.
Cc1ccc(NC(=O)CN(C)C(=O)c2cccc(S(=O)(=O)N3CCc4ccccc4C3)c2)cc1 was read as FBA Mtb inh -2, GDH-TPI inh 6 and PrPC surface inh -1.
N#C/C(=C\c1ccco1)C(=O)NCc1ccccc1 was read as FBA Mtb inh -2, GDH-TPI inh 1, BJeLR viability -6, PrP 5UTR inh -53 and PfHsp40 rescue 0.
C#CCNC(=O)C[C@@H]1C(=O)N(CC=C)/C2=C/CCCCC[C@]21C(=O)OCC was read as PrPC surface inh 1.
Screening O=C(Nc1ccc2ccccc2c1)NC1CCCCN(Cc2ccc(Cl)cc2)C1=O (centres undefined) returned PrPC surface inh 14.
COc1ccc(OC/C(O)=C(\C#N)c2nc3ccccc3[nH]2)cc1 was read as FBA Mtb inh 0, GDH-TPI inh 10, PrPC surface inh -1, BJeLR viability 3, PrP 5UTR inh -7 and PfHsp40 rescue 0.
`CCN(CC)c1ccc(/C=C/c2ccc3ccc(OC)cc3[n+]2CC)cc1` gave FBA Mtb inh 1, GDH-TPI inh 3, PrPC surface inh 9, BJeLR viability 43, PrP 5UTR inh 2 and PfHsp40 rescue 321*.
Screening COc1ccc(CCNC(=O)COC(=O)COc2ccc(C#N)cc2)cc1 returned FBA Mtb inh -2, GDH-TPI inh 3, PrPC surface inh 0, BJeLR viability 3, PrP 5UTR inh -25 and PfHsp40 rescue -1.
COc1cc2c(c3oc(=O)cc(CC(=O)O)c13)CCC(C)(C)O2 was read as FBA Mtb inh 199*, GDH-TPI inh 9, PrPC surface inh -1, BJeLR viability 1, PrP 5UTR inh 16 and PfHsp40 rescue 1.
For Cn1c(=O)c2cc3ccc(Cl)cc3nc2n(C)c1=O the results were FBA Mtb inh 4, GDH-TPI inh 1, PrPC surface inh 0 and BJeLR viability -3.
Screening Cc1cc(OC(C)C(=O)NCCCN2CCCC2=O)c2c(C)c(C)c(=O)oc2c1 (centres undefined) returned FBA Mtb inh 112*, GDH-TPI inh 0, PrPC surface inh -5, BJeLR viability 9, PrP 5UTR inh -15 and PfHsp40 rescue 0.
`C[C@H](O)[C@@H]1C(=O)N2CCc3c([nH]c4c(-c5ccc6c(c5)OCO6)cccc34)[C@@H]2C[C@@H]1N(C)C(=O)OCc1ccccc1` gave PrPC surface inh -3.
`CCOC(=O)N1CCN(c2c(-c3ccc(C)cc3)c(=O)c2=O)CC1` gave FBA Mtb inh 2, GDH-TPI inh 34*, PrPC surface inh -21, BJeLR viability -3, PrP 5UTR inh 1 and PfHsp40 rescue 1.
For O=C(c1c(F)cccc1F)N1CCN(CCOc2ccccc2)CC1 the results were FBA Mtb inh -1, GDH-TPI inh -3, PrPC surface inh 0, BJeLR viability 0, PrP 5UTR inh -11 and PfHsp40 rescue -2.
`CC(C)(C)OC(=O)N(CCc1ccccc1)Cc1ccccc1OCc1cccc(NC(=O)/C=C/c2ccccc2)c1` gave FBA Mtb inh 4, GDH-TPI inh 29, PrPC surface inh -2, PrP 5UTR inh -9 and PfHsp40 rescue 1.
CCc1ccc(NP(=O)(Oc2ccccc2F)Oc2ccccc2F)cc1 was read as FBA Mtb inh -2, GDH-TPI inh 0, PrPC surface inh 2, BJeLR viability 3, PrP 5UTR inh -29 and PfHsp40 rescue 43*.
Screening C=CCNC(=O)N1c2ccccc2Sc2ccccc21 returned FBA Mtb inh 0, GDH-TPI inh 5, PrPC surface inh 8, BJeLR viability 4, PrP 5UTR inh -6 and PfHsp40 rescue 57*.
For Cc1ccc(-c2csc(/C(C#N)=C(\O)CN3CCN(C(=O)c4ccco4)CC3)n2)cc1 the results were FBA Mtb inh 0, GDH-TPI inh 31*, PrPC surface inh -2, BJeLR viability -2, PrP 5UTR inh -16 and PfHsp40 rescue 1.
